From PubChem BioAssay (Tox21)
Where “and” joins values, the source holds several entries; their conditions need not be identical. Equal entries are not always repeated. Records with an inconclusive call do not appear. Unmarked numbers belong to inactive results. Calls of active or inactive are those of the source. The call rests on the fitted dose curve; in most records, active means well fitted cell-killing curve with a large enough effect in the repeat runs; inconclusive means weak or mixed curves, or effect the other way; inactive means flat fitted curve, though single readings scatter.

Test: qHTS assay to identify small molecule that activate the aryl hydrocarbon receptor (AhR) signaling pathway - cell viability counter screen (AID 743086); further: nearly all actives have a fitted effect of over 45% in size;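 on viability change, negative = cytotoxic: HepG2 liver cells carrying the AhR DRE luciferase reporter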
Details: HepG2-AhR-luc viability, CellTiter-Fluor, 24 h; series mostly up to 70.3 µM; viability change, negative = cytotoxic: at the top concentration
Description: U.S. Tox21 Program National Center for Advancing Translational Sciences [NCATS] NIH Chemical Genomics Center [NCGC] U.S. Environmental Protection Agency [EPA] National Institutes of Environmental Health Sciences [NIEHS] National Toxicology Program [NTP] U.S. Food and Drug Administration [FDA] Tox21 Assay overview: The Aryl hydrocarbon Receptor (AhR), a member of the family of basic helix-loop-helix transcription factors, is crucial to adaptive responses to environmental changes. AhR mediates cellular responses to environmental pollutants such as aromatic hydrocarbons through induction of phase I and II enzymes but also interacts with other nuclear receptor signaling pathways A cell based HepG2-AhR-luc assay (HG2L7.5c1 cell line, developed by Dr. Michael S. Denison, University of California at Davis) was used to assess the activation of AhR. HepG2 (human hepatocellular carcinoma) cells were stably transfected with an Ah receptor-responsive firefly luciferase reporter gene plasmid containing 20 dioxin responsive elements and luciferase reporter gene. Increased luciferase activity can be used to identify the compounds that induce AhR activation. The cytotoxicity of the compounds screened against the HepG2-AhR-luc cell line was tested in parallel by measuring the cell viability using CellTiter-Fluor assay in the same wells.
Tox21 Assay Protocol Summary: 4000 cells in 5 uL/well were dispensed into white wall/solid bottom 1536-well plates using a Multidrop Combi (Thermo Fisher Scientific Inc., Waltham, MA) dispenser. After the assay plates were incubated at 37C for 5 h, 23 nL of compound or DMSO vehicle was transferred to the assay plates by a pintool station (Kalypsys, San Diego, CA). The plates were incubated at 37C for 24 hr. For cell viability measurement, 1 ul/well of CellTiter-Fluor reagent (Promega, Madison, WI) was added into the assay plates using a Flying Reagent Dispenser (FRD) (Aurora Discovery, CA),and then the assay plates were incubated at 37C for 30 min. The fluorescence intensity in the plates was measured using a ViewLux plate reader (PerkinElmer, Shelton, CT), followed by the addition of 4 uL of ONE-Glo Luciferase Assay reagent (Promega) using an FRD (Aurora Discovery). After the assay plates were incubated at room temperature for 30 min, luminescence intensity was measured using a ViewLux plate reader (Perkin Elmer).
On the % scale 0 is the no-effect control and ±100 the full control effect; potency means the concentration at half of the fitted maximal effect.

Compound | viability change, negative = cytotoxic | Potency
Cc1ccccc1OP(=O)(Oc1ccccc1C)Oc1ccccc1C | 0.51% [at 95 µM] | –
C=CC(=O)[O][Sn]([CH2]CCC)([CH2]CCC)[CH2]CCC | – | 4.33 µM (active)
Clc1ccc(C(Cl)(Cl)Cl)cc1Cl | 2.42% | –
CCN(CC)CCc1c[nH]c2ccccc12 | -14.6% [at 95 µM] | –
CCOP(=O)(Sc1ccccc1)Sc1ccccc1 | -0.456% | –
COC(=O)/C=C(\C)OP(=O)(OC)OC | 10.5% | –
Cc1ccn2nc(S(=O)(=O)Nc3c(F)cccc3F)nc2n1 | 20.1% | –
CC(C)N(C(=O)CCl)c1ccccc1 | – | 38.6 µM (active) and 68.6 µM (active)
Cc1cccc(Cc2cnc[nH]2)c1C | 16.7% | –
COC(=O)N(OC)c1ccccc1COc1ccn(-c2ccc(Cl)cc2)n1 | -0.419% | –
O=S1OCC2C(CO1)C1(Cl)C(Cl)=C(Cl)C2(Cl)C1(Cl)Cl (stereo not given) | -1.27% | –
C=CCOC(=O)c1ccccc1N | 14.3% [at 95 µM] | –
O=NN(CCO)CCO | 5.93% | –
CC(Cc1ccc(O)cc1)NCC(O)c1cc(O)cc(O)c1 (stereo not given) | 14.3% | –
CCCC[N+]1(C)CCCC1 (tested in a mixture with another compound) | 4.66% [at 95 µM] | –
CC(O)C(=O)[O][Hg][c]1ccccc1 (stereo not given) | – | 4.86 µM (active)
Oc1cc(Cl)c(Cl)c(Cl)c1Cl | -11.2% | –
CSSC | -1.17% [at 95 µM] | –
O=C(O)CCCCCCNC1c2ccccc2CCc2ccccc21 | -5.07% | –
CC(=O)[O-].CC(=O)[O-].O.O.O.[Pb+2] | 6.36% | –

Compound | viability change, negative = cytotoxic | Potency
C#CCO | 0.825% | –
COC(=O)C(C)N(C(=O)c1ccco1)c1c(C)cccc1C (stereo not given) | 0.698% | –
O=[N+]([O-])c1cc(C(F)(F)F)c(Cl)c([N+](=O)[O-])c1Nc1ncc(C(F)(F)F)cc1Cl | – | 13.7 µM (active)
[Cl-].[Cl-].[Cl-].[Yb+3] | 14.3% | –
CCCN | 5.55% [at 95 µM] | –
Oc1cc(Cl)cc(Cl)c1 | 14.6% [at 95 µM] | –
Cc1c([N+](=O)[O-])c(C)c([N+](=O)[O-])c(C(C)(C)C)c1[N+](=O)[O-] | 2.22% | –
O=C(Nc1ccc(F)cc1F)c1cccnc1Oc1cccc(C(F)(F)F)c1 | -9.82% [at 95 µM] | –
CCCCCCCc1ccc(O)cc1 | -7.13% | –
Nc1c(Cl)c(Cl)c(Cl)c(Cl)c1Cl | 5.32% | –
CSC(C)(C)/C=N/O | 13.9% | –
CCN1CCC2(CC1)COc1cc3c(cc12)N(C(=O)c1ccc(-c2ccc(-c4nnc(C)o4)cc2C)cc1)CC3 | – | 28.3 µM (active)
O=C(NC(=O)c1c(F)cccc1F)Nc1ccc(Oc2ccc(C(F)(F)F)cc2Cl)cc1F | -10.2% | –
[Cl-].[Cl-].[Sn+2] | -2.17% | –
Clc1cc(Cl)c(-c2cc(Cl)c(Cl)cc2Cl)cc1Cl | 4.4% | –
COc1cnc(OC)n2nc(NS(=O)(=O)c3c(OCC(F)F)cccc3C(F)(F)F)nc12 | 13.8% | –
CC(C)NCC(O)c1ccccc1Cl (stereo not given) | -1.43% | –
CCCCN(CCCC)C(=S)[S-].CCCCN(CCCC)C(=S)[S-].[Ni+2] | -0.176% | –
CN1C(=O)[C@@H](NC(=O)c2cc3ccccc3[nH]2)N=C(c2ccccc2)c2ccccc21 | -1.59% | –
BrCC(Br)(Br)Br | 5.68% [at 95 µM] | –
